{"source": "PubChem BioAssay AID743445", "about": "(Broad Institute, 2014)", "note": "About 1,700 (0.55%) of roughly 310,000 compounds were called active. This is one part of a sample in which actives are shown more often than they occur. Unmarked numbers belong to inactive results. Rule as the data show it: active = inhibition above about 50%; inactive = the rest."}
{"molecular_target": "Histone-lysine N-methyltransferase NSD2 (Homo sapiens) (UniProt O96028)", "sequence (O96028 whole entry, looked up)": "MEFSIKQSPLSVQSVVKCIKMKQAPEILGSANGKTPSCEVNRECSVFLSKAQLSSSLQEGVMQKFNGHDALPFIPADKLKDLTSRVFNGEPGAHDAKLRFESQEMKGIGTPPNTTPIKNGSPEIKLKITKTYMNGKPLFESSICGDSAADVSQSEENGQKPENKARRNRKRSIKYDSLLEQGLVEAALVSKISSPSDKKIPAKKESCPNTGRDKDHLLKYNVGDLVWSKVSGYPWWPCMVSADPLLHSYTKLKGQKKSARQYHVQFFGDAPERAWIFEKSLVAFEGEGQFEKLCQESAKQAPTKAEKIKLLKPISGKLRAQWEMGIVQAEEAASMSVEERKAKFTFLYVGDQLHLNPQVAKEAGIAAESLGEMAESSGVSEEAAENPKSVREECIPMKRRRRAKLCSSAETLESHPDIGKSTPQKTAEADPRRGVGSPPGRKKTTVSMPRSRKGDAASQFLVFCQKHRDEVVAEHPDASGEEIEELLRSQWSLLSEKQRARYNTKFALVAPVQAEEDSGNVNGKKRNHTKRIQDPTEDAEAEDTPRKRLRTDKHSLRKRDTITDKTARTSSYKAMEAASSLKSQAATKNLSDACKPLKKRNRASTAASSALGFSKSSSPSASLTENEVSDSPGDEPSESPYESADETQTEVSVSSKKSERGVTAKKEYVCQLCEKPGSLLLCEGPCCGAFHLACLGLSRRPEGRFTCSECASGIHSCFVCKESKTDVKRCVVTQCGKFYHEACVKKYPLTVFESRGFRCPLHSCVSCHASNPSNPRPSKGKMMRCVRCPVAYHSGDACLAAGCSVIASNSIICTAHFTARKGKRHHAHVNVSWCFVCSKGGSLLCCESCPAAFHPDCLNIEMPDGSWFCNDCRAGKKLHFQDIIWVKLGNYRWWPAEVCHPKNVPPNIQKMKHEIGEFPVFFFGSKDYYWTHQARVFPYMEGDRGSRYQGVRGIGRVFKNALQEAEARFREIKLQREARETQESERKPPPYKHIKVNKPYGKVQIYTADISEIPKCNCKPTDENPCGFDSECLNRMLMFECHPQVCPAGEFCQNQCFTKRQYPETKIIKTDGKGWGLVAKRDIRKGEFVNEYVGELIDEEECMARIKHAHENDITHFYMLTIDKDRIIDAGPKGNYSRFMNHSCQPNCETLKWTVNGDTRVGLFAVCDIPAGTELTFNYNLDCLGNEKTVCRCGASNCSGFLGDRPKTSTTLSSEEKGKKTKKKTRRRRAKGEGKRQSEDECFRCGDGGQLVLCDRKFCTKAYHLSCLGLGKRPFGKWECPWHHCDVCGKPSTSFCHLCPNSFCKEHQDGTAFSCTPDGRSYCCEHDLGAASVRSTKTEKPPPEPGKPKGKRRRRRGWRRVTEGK", "assay": "blockers of NSD2 lysine methylation activity – biochemical, AlphaScreen, single concentration, set 2, primary screen (AID 743445)", "details": "NSD2 peptide methylation, 120 min, at 12.5 µM, hits give high values"}
{"compound": "COc1cc(C(=O)Nn2c(CC(C)C)nc3ccccc3c2=O)cc(OC)c1OC", "inhibition": "-1.2%"}
{"compound": "CCOC(=O)CCCNC(=O)COC(=O)/C=C/c1ccc2c(c1)OCO2", "inhibition": "-2.71%"}
{"compound": "CCOc1ccccc1Nc1nnc(SCC(=O)Nc2cc(C)on2)s1", "inhibition": "-5.24%"}
{"compound": "COCCNC(=O)Nc1ccc2nc(-c3ccco3)c(-c3ccco3)nc2c1", "inhibition": "104% (active)"}
{"compound": "CCN1CCCC1CNC(=O)c1cc2cc(OC)c(OC)cc2[nH]1", "note": "(configuration not stated)", "inhibition": "17.7%"}
{"compound": "C=CCNCCCCOc1ccccc1", "inhibition": "73.8% (active)"}
{"compound": "NC(Cc1ccc(F)cc1)c1csc(Nc2nncc3ccccc23)n1", "note": "(configuration not stated)", "inhibition": "-3.48%"}
{"compound": "CN(C(=O)CN1C(=O)S/C(=C\\c2ccccc2F)C1=O)C1CCS(=O)(=O)C1", "note": "(configuration not stated)", "inhibition": "71.1% (active)"}
{"compound": "CN(C)C(=O)N1CCN(C(=O)[C@@H](Cc2ccccc2)NC(=O)[C@H]2O[C@@H](n3ccc(N)nc3=O)[C@H](O)[C@@H]2O)CC1", "inhibition": "-3.38%"}
{"compound": "Clc1ccc(-n2c(COc3ccccc3)nnc2SCc2nc3ccccc3[nH]2)cc1", "inhibition": "1.86%"}
{"compound": "COc1ccccc1N(C)S(=O)(=O)c1ccc(C(=O)N2CCC(C(N)=O)CC2)cc1", "inhibition": "-2.68%"}
{"compound": "CC(=O)c1cc(-c2ccccc2)n(CC(=O)NC2CCCCC2)c1C", "inhibition": "71.5% (active)"}
{"compound": "O=C1Nc2cc(C(=O)N3CCC(N4CCCCC4)CC3)ccc2S/C1=C\\c1ccccc1", "inhibition": "50.2% (active)"}
{"compound": "Oc1ccc(CNc2ccccc2O)cc1", "inhibition": "85.7% (active)"}
{"compound": "Cc1sc2ncnc(SCC(=O)NC3CCS(=O)(=O)C3)c2c1C", "note": "(configuration not stated)", "inhibition": "-1.67%"}
{"compound": "CCN1CCCC1CNc1ncnc2c1[nH]c1ccc(F)cc12", "note": "(configuration not stated)", "inhibition": "74.6% (active)"}
{"compound": "CCOC(=O)c1csc(NC(=O)C2CCCN(S(=O)(=O)c3ccc(Cl)s3)C2)n1", "note": "(configuration not stated)", "inhibition": "2.06%"}
{"compound": "N#Cc1ccc(CSc2nnc3ccccn23)cc1", "inhibition": "-1.73%"}
{"compound": "C/C(=N/NC(=O)CCc1ccccc1)c1ccco1", "inhibition": "51.2% (active)"}
{"compound": "N#Cc1ccc(CSc2nnc(-c3ccccn3)n2-c2ccc(Cl)cc2)cc1", "inhibition": "3.24%"}
{"compound": "CC(=O)NC(=S)NNC(=O)c1ccc(Br)cc1", "inhibition": "-3.53%"}
{"compound": "Clc1ccc(C2=CSC3=Nc4cccc5cccc(c45)N23)cc1", "inhibition": "125% (active)"}
{"compound": "CCOc1ccc2nc(NC(=O)C3CC3)sc2c1", "inhibition": "-0.715%"}
{"compound": "CCN(CC)CCn1c2ccc(Cl)cc2c2nc(C)sc21", "inhibition": "14.7%"}
{"compound": "CN(C)c1ccc(/C=N/Nc2cc(N3CCOCC3)nc(N3CCOCC3)n2)cc1", "inhibition": "4.94%"}
{"compound": "Oc1ccc2ccccc2c1N=Nc1nccs1", "inhibition": "34.1%"}
{"compound": "CN(CC(=O)Nc1ccc(F)cc1)C(=O)c1ccc(-c2ccc(Cl)cc2)o1", "inhibition": "-0.366%"}
{"compound": "Cn1c(=O)c2cc(NC(=O)NCCc3cccs3)ccc2n1Cc1cccc(C(F)(F)F)c1", "inhibition": "0.114%"}
{"compound": "CC(=O)c1cc(-c2ccccc2)n(CCC(=O)NC2CCCCCC2)c1C", "inhibition": "1.47%"}
{"compound": "Cc1c(CC(=O)N2CCN(C(=O)C3COc4ccccc4O3)CC2)c(=O)oc2c(O)c(O)ccc12", "note": "(configuration not stated)", "inhibition": "125% (active)"}
{"compound": "COc1cc(C(=O)Nn2c(O)c(C3=c4ccccc4=NC3=O)sc2=S)ccc1O", "inhibition": "51.8% (active)"}
{"compound": "CCOC(=O)c1c(C)[nH]c(C)c1S(=O)(=O)N(C)CC(=O)Nc1ccccc1C", "inhibition": "2.08%"}
{"compound": "CCc1nc2ccc(C(=O)NCc3ccc(OC)cc3)cn2c1N(CC)Cc1cccc(Br)c1", "inhibition": "-0.31%"}
{"compound": "CC(=O)Oc1ccc2c(c1)C(=O)c1ccccc1C2=O", "inhibition": "4.31%"}
{"compound": "CCCCN(C=O)c1c(CC)nc2c(OCc3ccccc3C(=O)OC)cccn12", "inhibition": "2.37%"}
{"compound": "Cc1nn(-c2ccccc2)c(Cl)c1/C=N/NC(=O)c1nn(C)cc1[N+](=O)[O-]", "inhibition": "6.06%"}
{"compound": "CCOC(=O)C1(Cc2ccccc2)CCN(Cc2cn(C(C)=O)c3ccccc23)CC1", "inhibition": "3.51%"}
{"compound": "CS(=O)(=O)N(CC(=O)NCc1ccco1)c1ccc2c(c1)OCO2", "inhibition": "65.1% (active)"}
{"compound": "CCOc1cc(NC(=S)NCCCOC)c(OCC)cc1NC(=O)c1ccco1", "inhibition": "1.89%"}
{"compound": "O=C(NCc1cccs1)C1CCCN(S(=O)(=O)c2ccc([N+](=O)[O-])cc2)C1", "note": "(configuration not stated)", "inhibition": "-2.05%"}
{"compound": "O=C(CCCCCN1C(=O)C2C3C=CC(C3)C2C1=O)Nc1ccccc1", "note": "(configuration not stated)", "inhibition": "-10.2%"}
{"compound": "Cc1ccc(NC(=O)C(C)Sc2nc(C)cs2)cc1", "note": "(configuration not stated)", "inhibition": "-1.63%"}
{"compound": "CC(C)(C)c1ccc(CSc2nnc(-c3cccs3)o2)cc1", "inhibition": "-3.66%"}
{"compound": "O=C(NS(=O)(=O)c1cccs1)[C@H]1O[C@@H](n2ccc(=O)[nH]c2=O)[C@H](O)[C@@H]1O", "inhibition": "0.413%"}
{"compound": "CCCCN1CCN(C(=O)c2ccc3c(c2)NC(=O)C(C)(C)O3)CC1", "inhibition": "8.11%"}
{"compound": "Cc1ccccc1NC(=O)COC(=O)c1ccc(Sc2ncn[nH]2)c([N+](=O)[O-])c1", "inhibition": "-0.523%"}
{"compound": "COc1ccc(NC(=O)Cn2nnc(C(=O)NCCc3ccc(OC)c(OC)c3)c2N)cc1", "inhibition": "159% (active)"}
{"compound": "CN(CCOc1ccccc1)Cc1nc2cc(Cl)ccc2c(=O)[nH]1", "inhibition": "-1.91%"}
{"compound": "CCc1nc2ccc(C(=O)NCCNC(C)=O)cn2c1N(CC)Cc1cccc(Br)c1", "inhibition": "1.25%"}
{"compound": "C=CCc1cccc2cc(C(=O)Nc3ccc(NC(C)=O)cc3)c(=O)oc12", "inhibition": "52.4% (active)"}
{"compound": "Cc1ccccc1CS(=O)(=O)Cc1ccc(C(=O)Nc2ccc(Cl)cc2)o1", "inhibition": "1.09%"}
{"compound": "CC(=O)c1c(C)[nH]c(C(=O)NCCCN2CCCC2)c1C", "inhibition": "7.16%"}
{"compound": "Cc1ccc(-c2ccc(/C=N/NC(=O)CN3CCOCC3)o2)cc1[N+](=O)[O-]", "inhibition": "59.9% (active)"}
{"compound": "COc1ccc(OC)c(NC(=O)CCN2CCC(C)CC2)c1", "inhibition": "0.958%"}
{"compound": "O=C1Nc2ccccc2OC1CC(=O)N1CCCCCCC1", "note": "(configuration not stated)", "inhibition": "4.5%"}
{"compound": "CCC1(C)N(O)C(C)(C)C(c2ccc(OC)cc2)=[N+]1[O-]", "note": "(configuration not stated)", "inhibition": "-2.21%"}
{"compound": "O=C(NC1CCCCCC1)C1CCN(C(=O)c2ccc(Cl)cc2)CC1", "inhibition": "-0.793%"}
{"compound": "COC(=O)CNC(=O)c1ccccc1[N+](=O)[O-]", "inhibition": "0.597%"}
{"compound": "O=C(Cc1cccs1)Nc1nnc(C2CC2)s1", "inhibition": "3.72%"}
{"compound": "COc1cc(C(=O)OCc2ccc([N+](=O)[O-])cc2)cc(OC)c1OC", "inhibition": "-0.924%"}
{"compound": "CN(CCc1ccccc1)C(=O)Cn1nc(-c2ccccc2)ccc1=O", "inhibition": "4.36%"}
{"compound": "CCOc1ccc(CCN2C(=O)c3cccnc3C2=O)cc1OCC", "inhibition": "-2.42%"}
{"compound": "O=c1[nH]c(CN2CCOCC2)nc2cc(Cl)ccc12", "inhibition": "108% (active)"}
{"compound": "O=C(OCC(=O)N1CCN(c2ccccc2)CC1)c1ccc([N+](=O)[O-])s1", "inhibition": "1.02%"}
{"compound": "CCc1ccccc1NC(=O)CSc1nnc(-c2cccs2)o1", "inhibition": "3.02%"}
{"compound": "O=[N+]([O-])c1ccccc1Nc1ccc(O)cc1", "inhibition": "81% (active)"}
{"compound": "O=C(NCCC1=CCCCC1)C1CCN(S(=O)(=O)c2ccc(Cl)s2)CC1", "inhibition": "-2.83%"}
{"compound": "CCc1ccc(NC(=O)Cn2nnc(C(=O)NCc3ccc(OC)cc3)c2N)cc1", "inhibition": "-10.9%"}
{"compound": "C[C@H]1CCC/C=C/C(=O)c2c(O)cc(O)cc2CC(=O)O1", "inhibition": "5.2%"}
{"compound": "Nn1c(SCC(=O)Nc2cccc3ccccc23)nnc1-c1cc(-c2ccc(F)cc2)n[nH]1", "inhibition": "8.09%"}
{"compound": "COC(=O)[C@@H](Cc1ccccc1)NC(=O)NCCc1ccccc1", "inhibition": "0.664%"}
{"compound": "COc1ccc(S(=O)(=O)/N=C2\\C=C(NS(=O)(=O)c3ccccc3)C(=O)c3ccccc32)cc1", "inhibition": "116% (active)"}
{"compound": "Cc1ccc(-n2c(COc3ccccc3)nnc2SCC(=O)Nc2ccc3c(c2)OCCO3)cc1", "inhibition": "5.45%"}
{"compound": "O=C(Cn1c(=O)sc2ccccc21)Nc1ccc2c(c1)OCCO2", "inhibition": "6.04%"}
{"compound": "O=S(=O)(c1ccccc1)N1CCC(c2nc3ccccc3o2)CC1", "inhibition": "-2.44%"}
{"compound": "O=C(CN1CCC(O)(c2ccccc2)CC1)Nc1ccc2c(c1)OCCO2", "inhibition": "-3.29%"}
{"compound": "Cc1nnc(SCC(=O)NCc2cccs2)[nH]c1=O", "inhibition": "-1.95%"}
{"compound": "COc1cccc(-c2cc(CNC(=O)[C@@H](Cc3ccccc3)NC(=O)[C@H]3O[C@@H](n4cnc(C(N)=O)n4)[C@H](O)[C@@H]3O)no2)c1", "inhibition": "-0.483%"}
{"compound": "O=C(Cc1ccccc1)NC(=S)Nc1ccc(N2CCCCC2)cc1", "inhibition": "0.281%"}
{"compound": "CCc1nc2c(OCCOc3ccccc3)cccn2c1N(C=O)Cc1ccc(OC)cc1", "inhibition": "-1.53%"}
{"compound": "COc1ccc(NC(=O)C2Cc3c(-c4ccc(Cl)cc4)ccnc3O2)cc1", "note": "(configuration not stated)", "inhibition": "54.6% (active)"}
{"compound": "CCOc1ccccc1Nc1nnc(SCc2ccc(C(=O)OC)o2)s1", "inhibition": "103% (active)"}
{"compound": "O=C(NC1=CC(=O)c2ccccc2C1=O)c1ccccc1", "inhibition": "40.2%"}
{"compound": "O=C(N/N=C/c1cccnc1)c1cc2ccccc2cc1O", "inhibition": "4.16%"}
{"compound": "CC(=O)c1ccc(Nc2nc(C(N)c3ccccc3)cs2)cc1", "note": "(configuration not stated)", "inhibition": "-2.82%"}
{"compound": "Cc1cccc(OCC(=O)Nc2ccccc2F)c1", "inhibition": "12.4%"}
{"compound": "O=C(CSc1nnc(COc2ccccc2)n1-c1ccc(Cl)cc1)Nc1ccc2c(c1)OCO2", "inhibition": "-1.07%"}
{"compound": "COc1ccc(-c2ccc(C(=O)NC(C)C)c3occc23)c(C)c1", "inhibition": "-1.69%"}
{"compound": "Cc1ccc(NC(=O)c2cc(C)nn2-c2ccccc2)c(C)c1", "inhibition": "-1.54%"}
{"compound": "Nc1nonc1-n1nnc(C(=O)N/N=C/C2CCCCC2)c1-c1ccccc1", "inhibition": "4.38%"}
{"compound": "O=C(Nc1ccc(N2CCOCC2)cc1)C1=COCCO1", "inhibition": "-0.182%"}
{"compound": "N#Cc1ccc(CSc2ncccn2)cc1", "inhibition": "67.5% (active)"}
